Test [1] has as its target T1, Aspartate--tRNA(Asp/Asn) ligase (Mycobacterium tuberculosis (strain ATCC 25618 / H37Rv)) (UniProt P9WFW3). Also: in the data most compounds retested in dose-response had high values.
T1 sequence (whole entry): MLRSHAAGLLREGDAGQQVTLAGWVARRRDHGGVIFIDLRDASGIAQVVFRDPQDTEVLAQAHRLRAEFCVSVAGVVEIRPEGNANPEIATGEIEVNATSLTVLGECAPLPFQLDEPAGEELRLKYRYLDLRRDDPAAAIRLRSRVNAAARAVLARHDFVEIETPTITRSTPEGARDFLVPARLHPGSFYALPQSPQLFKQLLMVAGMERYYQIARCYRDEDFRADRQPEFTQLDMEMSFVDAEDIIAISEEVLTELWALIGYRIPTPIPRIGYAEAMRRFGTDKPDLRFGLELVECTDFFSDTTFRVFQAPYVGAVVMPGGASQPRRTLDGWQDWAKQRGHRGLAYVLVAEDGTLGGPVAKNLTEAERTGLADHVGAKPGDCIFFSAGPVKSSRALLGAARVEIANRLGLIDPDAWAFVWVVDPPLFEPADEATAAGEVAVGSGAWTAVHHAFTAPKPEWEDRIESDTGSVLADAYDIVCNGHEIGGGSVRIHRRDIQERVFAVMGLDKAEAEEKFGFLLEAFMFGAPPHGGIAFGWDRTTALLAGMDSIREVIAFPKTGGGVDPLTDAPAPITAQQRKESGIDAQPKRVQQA
The experiment in a line: Assay for Asp RNA synthetase-1 from Mycobacterium tuberculosis. The format is functional. Details: scale not given: direction of the effect not stated beside the values. The note with it: 30 µM.

Test [2] deals with Shiga toxin 2 (Escherichia coli O157:H7) (UniProt P09385+P09386). The experiment in a line: E. coli 0.157:H7 Shiga Toxin SOP - stx2 screening assay. In kind it is functional. The note with it: 30 µM. Details: scale not given: direction of the effect not stated beside the values.

Regarding `Cc1ccc2c(c1)CN(C(=O)C1CCCCC1)C(CN(C)C)CO2` (centres undefined), the Percent Effect in test [1] turned out to be 1.26%; in test [2] it was 2.56%.
In the same order, the values of `COCCC1(CO)CCCN(Cc2ccc(F)c(C)c2)C1` (centres undefined) are 6.95% and 15.6%.
On to `Cc1ccc(CN2C[C@@H]3COC[C@@H](NS(C)(=O)=O)[C@@H]3C2)o1`, for which the Percent Effect in test [1] was 1.98%; in test [2], -1.23%.
Taken in the same sequence, the figures for `Cc1cc(CN2CCN(c3nn4cc(C)nc4s3)CC2)on1` were -0.8% and -27.6%.
In the same order, the values of `NC(=O)C1CCN(C(=O)NCc2ccccc2Cn2cncn2)CC1` are 2.04% and 1.76%.
In the same order, the values of `CN1CC(=O)N(c2ccccc2)CC12CCN(Cc1cccnc1)C2` (centres undefined) are -5.22% and -7.54%.
As for `NC(=O)NCC1CCCCN1C(=O)c1cccc(C(F)(F)F)c1` (centres undefined), the Percent Effect in test [1] came to 2.58%; in test [2] it was 11.1%.
Regarding `CC(c1ccccc1)n1c(SCC(=O)O)nnc1-c1ccccc1Cl` (centres undefined), the Percent Effect in test [1] came to 1%; in test [2], 2.71%.
In the same order, the values of `CCN1CC2(CC1=O)CN(Cc1ccco1)CCN(C(=O)N(C)C)C2` (centres undefined) are -2.71% and -10.3%.
On to `Cn1nnc2c1CCN(Cc1ccccc1)C2COCC1CC1` (centres undefined), for which the Percent Effect is 2.13% in test [1] and -19.5% in test [2].
As for `O=C(CO[C@@H]1CC[C@H]2[C@H]1OCCN2CC1CCOCC1)N1CCCC1`, the Percent Effect is 0.943% in test [1] and -4.47% in test [2].
Turning to `Cc1nc(C)n(CC2CCCN2Cc2nc(N)c3ccccc3n2)n1` (centres undefined), the Percent Effect in test [1] was -1.84%; in test [2], -29.4%.
As for `O=C(Cc1cccs1)NC1CCN(c2cccc(F)c2)CC1`, the Percent Effect is 2.33% in test [1] and -14.1% in test [2].
In the same order, the values of `CN(c1ccncn1)C1CC2(CCN(C(=O)c3cccs3)C2)C1` (centres undefined) are -6.21% and -35.5%.
Taken in the same sequence, the figures for `Cn1nc(CNC(=O)c2ccc(Cl)cc2)c2c1CCOC2` were 2.4% and -5.64%.
In the same order, the values of `CCS(=O)(=O)N1CCC2(CCC2NC(=O)c2ccn(C)c2)CC1` (centres undefined) are 1.6% and 9%.
`CC(=O)N1CCN(C(=O)C(C)n2cncn2)CC1` (centres undefined): the Percent Effect in test [1] was -4.44%; in test [2], 1.67%.
